Laboratory results from PubChem BioAssay (NCATS).
Values joined by “and” are separate entries in the source; they are usually repeats but may differ in a detail not shown here. Equal entries are not always repeated. Inconclusive results are not listed. Where a structure was tested more than once in an assay, its records may differ in their call. Active and inactive are the calls of the source. Unless noted, the call rests on the fitted dose curve; in most records, active means well fitted curve in either direction with a large enough effect (not every such curve was filed as active); inconclusive means small, poorly fitted or top-dose-only effect, or another doubt; inactive means flat fitted curve, though single readings scatter.

Columns and labels:
[1] = AP1 Signaling Pathway (AID 357); further: on the % scale 0 is the no-effect control and ±100 the full control effect
How it was run: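 AP-1-bla ME-180 cells with beta-lactamase reporter under AP-1 response element, stimulated with EC50 EGF; compounds titrated, 5 hours at 37 degrees Celsius. CCF4 read at 460/530 nm ratio; positive and negative modulators judged by AC50.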

[2] = Cell Viability - BJ (AID 421; calls by dose curve;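 further: potency means the concentration at half of the fitted maximal effect; cells exposed to compound for 40 hours at 37 °C before readout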); settings: BJ fibroblast viability, qHTS
How it was run: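 Cytotoxicity in human BJ foreskin fibroblasts is scored as loss of cellular ATP after a 40-hour exposure, measured by luciferase luminescence. Controls are DMSO and 100 uM tamoxifen.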

[3] = Cell Viability - Jurkat (AID 426;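 active means dose-dependent loss of cell ATP signal giving a full or clear fitted curve, ranked by lower potency value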; further: potency means the concentration at half of the fitted maximal effect); settings: qHTS
How it was run: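 Jurkat (clone E6-1, human T-cell leukemia) cells, 5000/well in complete medium, were exposed to compound for 40 hr at 37 °C. Viability was read as intracellular ATP by CellTiter-Glo luminescence; AC50 came from Hill fits of concentration-response data.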

[4] = Cell Viability - Hek293 (AID 427;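 active means compounds whose dose-response curve shows a full or clear partial loss of cell viability, called from curve shape rather than a numeric limit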;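 further: potency means the concentration at half of the fitted maximal effect; cells exposed to compound for 40 hours at 37 °C before reading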); settings: qHTS
How it was run: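 qHTS, human embryonic kidney (adenovirus-transformed) cells; 40 hr cpd, 37 °C; CellTiter-Glo ATP luminescence. Norm: DMSO = 0, 100 uM tamoxifen = 100% inhibition. Hill-fit AC50.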

[5] = Cell Viability - HepG2 (AID 433; calls by dose curve;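 further: potency means the concentration at half of the fitted maximal effect; potency for ATP loss meaning cytotoxicity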); settings: qHTS
How it was run: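 HepG2 hepatocellular carcinoma cells (1500/well) were treated with compounds for 40 h at 37 °C in complete medium; intracellular ATP was read by CellTiter-Glo luminescence. Data were normalized to DMSO and 100 uM tamoxifen, and AC50 came from Hill fits.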

[6] = Cell Viability - MRC5 (AID 434; calls by dose curve;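 further: potency means the concentration at half of the fitted maximal effect; potency reflects cytotoxicity seen as loss of intracellular ATP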); settings: MRC5 lung fibroblast viability, qHTS
How it was run: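 MRC5 normal human lung fibroblasts, 1500 cells/well, exposed to compound for 40 hr at 37 C. Cellular ATP was read by CellTiter-Glo luminescence; data normalized to DMSO and 100 uM tamoxifen, with AC50 from Hill fits.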

[7] = Cell Viability - SK-N-SH (AID 435; calls by dose curve;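 further: potency means the concentration at half of the fitted maximal effect; compound exposure lasted 40 h at 37 °C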); settings: SK-N-SH neuroblastoma cell viability qHTS
How it was run: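 SK-N-SH human neuroblastoma cells (1500/well) were exposed to compounds in complete medium for 40 h at 37 °C, and intracellular ATP was then measured by CellTiter-Glo luminescence. AC50 was taken from Hill fits, normalized to DMSO and 100 uM tamoxifen.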

[8] = NFAT Signaling Pathway (AID 444); settings: Jurkat NFAT-bla M1, carbachol, beta-lactamase ratio, 5 h;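 further: carbachol stimulus at about its EC50 of 1 µM final; on the % scale 0 is the no-effect control and ±100 the full control effect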
How it was run: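 Jurkat cells with NFAT-driven β-lactamase reporter and co-expressed M1 receptor, stimulated with carbachol (final 1 uM, ~EC50), compound titration, 5 h at 37 °C. CCF4 loaded 1 h at RT; 460/530 nm ratio gave %activity and AC50.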

[9] = Stat Signaling Pathway (AID 446);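 further: ME-180 cervical cancer cells given 40 pM IL-6 alongside compound; SIE-controlled beta-lactamase reporter measured as 460/530 nm FRET emission ratio; on the % scale 0 is the no-effect control and ±100 the full control effect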
How it was run: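 Screening format detects activators and inhibitors alike: ME-180 SIE-bla cells stimulated at 40 pM IL-6 for 5 hrs with compound, then dual-emission beta-lactamase read at 405 nm excitation.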

[10] = target: Glucocorticoid receptor (Homo sapiens) (UniProt P04150); test: GR-GFP Redistribution (AID 450;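 active means compounds whose dose series gives a full or clear partial fitted curve of increased nuclear translocation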; further: potency means the concentration at half of the fitted maximal effect); settings: U2OS GR-GFP nuclear translocation, laser cytometry, 2 h
[11] = target: Glucocorticoid receptor (Homo sapiens) (UniProt P04150); test: GR-EFC Redistribution (AID 451; calls by dose curve; further: potency means the concentration at half of the fitted maximal effect); settings: CHO-K1 GR-EFC translocation, beta-gal luminescence, 2 h
How it was run: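 CHO-K1 cells expressing nuclear EA and GR-ED fragments of b-gal; compounds titrated up to 46 uM final, 2 h at 37 C. GR nuclear translocation read as complemented b-gal luminescence after 1 h RT detection.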

[12] = target: Mitogen-activated protein kinase 10 (Mus musculus) (UniProt Q61831); test: JNK3 AlphaScreen Assay (AID 530);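 further: kinase came from lysate of stimulated human HepG2 cells; signal reports phosphorylation of biotinylated GST-cJun 1-79 at Ser73 with 10 µM ATP; on the % scale 0 is the no-effect control and ±100 the full control effect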
How it was run: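 qHTS format: compounds tested as titrations against IL-1beta/TNF-alpha-activated HepG2 lysate JNK3 with biotin-GST-cJun substrate and 10 uM ATP at room temperature. Loss of anti-phospho-cJun AlphaScreen signal indicates inhibition.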

[13] = Cell Viability - N2a (AID 540; active means well fitted curve in the direction sought with a large enough effect; an effect the other way counts as inactive or inconclusive;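 further: plate controls were DMSO alone for no effect and tamoxifen control for full effect; nearly all actives have a fitted effect of over 45% in size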); settings: N2a mouse neuroblastoma cell viability; activity change, negative = cytotoxicity: at 92.2 µM (top of the series)
How it was run: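 Mouse neuroblastoma N2a cells (1500/well) were preincubated 5 hr at 37 °C, then exposed to compounds for 40 hr at 37 °C in complete medium. Viability was read as intracellular ATP by CellTiter-Glo luminescence; AC50 from Hill fits.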

[14] = Cell Viability - NIH 3T3 (AID 541; active means well fitted curve in the direction sought with a large enough effect; an effect the other way counts as inactive or inconclusive;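 further: plate controls were DMSO alone for no effect and tamoxifen positive control for full effect; nearly all actives have a fitted effect of over 25% in size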); settings: NIH 3T3 cell viability, qHTS; activity change, negative = cytotoxicity: at 92.2 µM (top of the series)
How it was run: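 NIH 3T3 mouse embryo fibroblasts (1000 cells/well) were plated in complete medium and treated with compound for 40 hr at 37 °C. Viability was read as intracellular ATP by CellTiter-Glo luminescence; AC50 values came from Hill-equation fits of concentration-response data.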

[15] = Cell Viability - HUV-EC-C (AID 542; active means well fitted curve in the direction sought with a large enough effect; an effect the other way counts as inactive or inconclusive; further: on the % scale 0 is the no-effect control and ±100 the full control effect; nearly all actives have a fitted effect of over 35% in size)
How it was run: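 HUV-EC-C normal human vascular endothelial cells, 1000 cells/well, pre-incubated 5 hr at 37 °C, then exposed to compounds for 40 hr at 37 °C in complete medium. Viability measured as intracellular ATP by CellTiter-Glo luminescence; AC50 from Hill fits.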

[16] = Cell Viability - H-4-II-E (AID 543; active means well fitted curve in the direction sought with a large enough effect; an effect the other way counts as inactive or inconclusive; further: on the % scale 0 is the no-effect control and ±100 the full control effect; nearly all actives have a fitted effect of over 35% in size)
How it was run: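 Rat hepatoma H-4-II-E cells (1500/well) were plated, incubated 5 hr at 37 °C, then exposed to compounds for 40 hr at 37 °C. Cellular ATP was read by CellTiter-Glo luminescence; AC50 came from Hill-equation fits of concentration-response data.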

[17] = Cell Viability - SH-SY5Y (AID 544; active means well fitted curve in the direction sought with a large enough effect; an effect the other way counts as inactive or inconclusive;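 further: 0% = DMSO alone and -100% = 100 µM tamoxifen; nearly all actives have a fitted effect of over 55% in size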); settings: SH-SY5Y neuroblastoma cell viability; viability change, negative = cytotoxic: at 92.2 µM (top of the series)
How it was run: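 Human neuroblastoma SH-SY5Y cells (1500/well) in complete medium were exposed to compounds for 40 hr at 37 °C; intracellular ATP was then quantified by CellTiter-Glo luminescence after 20 min at room temperature. AC50 came from Hill-equation concentration-response fits.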

[18] = Cell Viability - Renal Proximal Tubule (AID 545; active means well fitted curve in the direction sought with a large enough effect; an effect the other way counts as inactive or inconclusive;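 further: 0% = DMSO only and -100% = 100 µM tamoxifen; nearly all actives have a fitted effect of over 40% in size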)
How it was run: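 Primary rat renal proximal tubule cells (1000/well) were treated with compounds for 40 hr at 37 °C in complete medium. Intracellular ATP was measured by CellTiter-Glo luminescence, and AC50 values came from Hill-equation fits of concentration-response data.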

[19] = target: Cytochrome P450 1A2 (Homo sapiens) (UniProt P05177); test: p450-cyp1a2 (AID 410; calls by dose curve; further: potency means the concentration at half of the fitted maximal effect;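 on activity change, negative = inhibition: -100% = full effect of reference inhibitor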)
How it was run: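 Human CYP1A2 (20nM) demethylated Luciferin-ME at its Km (100uM) in 100mM KPO4. After 10 min compound preincubation, NADPH regeneration ran the reaction 60 min at room temperature. Luciferin was read by luminescence, normalized to 57 uM furafylline.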

[20] = target: Lysosomal acid glucosylceramidase (Homo sapiens) (UniProt P04062); test: Glucocerebrosidase-p2 (AID 348; in the data active means potency below about 10 µM; further: potency means the concentration at half of the fitted maximal effect); settings: purified GBA, blue fluorogenic substrate, 40 min
How it was run: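 Compounds titrated from 0.6 nM upwards against 0.2 nM enzyme in pH 5.9 citric acid/KH2PO4, taurocholate, tween-20; blue fluorogenic substrate 80 uM, 40 min room temperature, stopped and read Ex 365/Em 440 for AC50.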

Glucocorticoid receptor (Homo sapiens), sequence (P04150 whole entry, looked up, the tested form may be a part): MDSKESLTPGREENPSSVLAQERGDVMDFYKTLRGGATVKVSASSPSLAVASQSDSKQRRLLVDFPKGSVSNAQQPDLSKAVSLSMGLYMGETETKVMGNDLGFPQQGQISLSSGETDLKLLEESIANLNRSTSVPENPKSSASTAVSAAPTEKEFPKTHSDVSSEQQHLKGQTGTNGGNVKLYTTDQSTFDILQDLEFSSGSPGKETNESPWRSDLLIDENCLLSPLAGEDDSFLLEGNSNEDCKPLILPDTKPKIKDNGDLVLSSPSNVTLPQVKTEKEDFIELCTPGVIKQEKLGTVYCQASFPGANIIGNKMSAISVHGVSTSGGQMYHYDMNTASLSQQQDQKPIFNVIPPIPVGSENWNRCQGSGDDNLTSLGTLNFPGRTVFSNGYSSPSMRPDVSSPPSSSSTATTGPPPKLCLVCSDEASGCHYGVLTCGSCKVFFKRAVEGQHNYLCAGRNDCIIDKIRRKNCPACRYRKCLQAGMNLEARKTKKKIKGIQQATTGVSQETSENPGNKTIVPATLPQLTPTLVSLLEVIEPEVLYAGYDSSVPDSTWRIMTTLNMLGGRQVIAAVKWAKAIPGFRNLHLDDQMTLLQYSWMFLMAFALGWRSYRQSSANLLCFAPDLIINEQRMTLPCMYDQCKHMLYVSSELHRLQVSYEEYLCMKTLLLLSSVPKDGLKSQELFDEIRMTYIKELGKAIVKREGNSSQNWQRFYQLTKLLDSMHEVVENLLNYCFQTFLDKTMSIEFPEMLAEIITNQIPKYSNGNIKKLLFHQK
Cytochrome P450 1A2 (Homo sapiens), sequence (P05177 whole entry, looked up): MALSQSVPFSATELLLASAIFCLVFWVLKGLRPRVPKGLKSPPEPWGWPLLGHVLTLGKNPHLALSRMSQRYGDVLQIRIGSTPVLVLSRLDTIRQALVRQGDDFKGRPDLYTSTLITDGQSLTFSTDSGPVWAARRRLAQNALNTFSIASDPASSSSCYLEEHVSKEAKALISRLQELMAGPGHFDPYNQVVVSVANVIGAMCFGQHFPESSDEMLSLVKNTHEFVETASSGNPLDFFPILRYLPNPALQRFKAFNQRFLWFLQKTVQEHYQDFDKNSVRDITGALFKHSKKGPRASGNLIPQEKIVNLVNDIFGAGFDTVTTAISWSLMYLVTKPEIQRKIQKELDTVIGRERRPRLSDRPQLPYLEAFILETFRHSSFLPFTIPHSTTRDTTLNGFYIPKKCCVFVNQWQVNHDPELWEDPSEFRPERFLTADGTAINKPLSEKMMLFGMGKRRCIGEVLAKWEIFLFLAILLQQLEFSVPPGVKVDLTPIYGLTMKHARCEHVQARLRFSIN
Lysosomal acid glucosylceramidase (Homo sapiens), sequence (P04062 whole entry, looked up): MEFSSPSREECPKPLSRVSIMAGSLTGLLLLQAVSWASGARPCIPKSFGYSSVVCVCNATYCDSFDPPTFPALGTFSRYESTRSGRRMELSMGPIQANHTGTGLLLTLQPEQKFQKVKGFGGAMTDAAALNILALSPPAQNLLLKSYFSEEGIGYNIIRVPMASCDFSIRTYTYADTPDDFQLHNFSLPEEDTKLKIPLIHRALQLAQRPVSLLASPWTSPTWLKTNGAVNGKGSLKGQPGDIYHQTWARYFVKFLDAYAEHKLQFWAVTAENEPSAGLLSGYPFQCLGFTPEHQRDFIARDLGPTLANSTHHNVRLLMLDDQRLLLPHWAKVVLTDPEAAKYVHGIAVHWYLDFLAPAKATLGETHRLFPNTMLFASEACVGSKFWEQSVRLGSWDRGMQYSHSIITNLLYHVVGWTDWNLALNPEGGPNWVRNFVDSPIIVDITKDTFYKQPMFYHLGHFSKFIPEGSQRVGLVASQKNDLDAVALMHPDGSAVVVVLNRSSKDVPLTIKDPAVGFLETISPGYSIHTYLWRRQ

COc1ccc2[nH]cc(CCNC(C)=O)c2c1
inactive: outcome [1] | Potency [2] > 92 µM | Potency [3] > 92 µM | Potency [4] > 92 µM | Potency [5] > 92 µM | Potency [6] > 92 µM | Potency [7] > 92 µM | activity change, negative = inhibition ([8]; at 17.2 µM (top of the series)) -17.4% | activity change, negative = inhibition ([8]; at 38 µM (top of the series)) 14.9% | outcome [9] | Potency [10] > 46 µM and > 20.6 µM | Potency [11] > 46 µM and > 20.6 µM | outcome [12] | activity change, negative = cytotoxicity [13] -15.6% and 3.75% | Potency [14] | outcome [15] | Potency [16] | Potency [17] | Potency [18]

CN1CCC(=C2c3ccccc3CC(=O)c3sccc32)CC1
inactive: outcome [1] | Potency [19] | outcome [9] | Potency [10] > 46 µM and > 20.6 µM | Potency [11] > 46 µM and > 20.6 µM | outcome [12]
active: activity change, negative = inhibition ([8]; at 17.2 µM (top of the series)) -94.3%

CC[C@@]1(O)C(=O)OCc2c1cc1n(c2=O)Cc2cc3c(CN(C)C)c(O)ccc3nc2-1
inactive: Potency [20] > 11.4 µM | activity change, negative = inhibition [19] -17.9% [at 2.29 µM] | Potency [10] > 46 µM | Potency [11] > 9.22 µM | activity change, negative = inhibition [12] 4.05% [at 11.4 µM]

CC(C)NCC(O)COc1ccc(CCOCC2CC2)cc1 (stereo not given)
inactive: outcome [1] | outcome [9] | Potency [10] > 20.6 µM

COc1ccccc1N1CCN(CC(O)COc2cccc3ccccc23)CC1 (stereo not given)
inactive: outcome [1] | activity change, negative = inhibition ([8]; at 17.2 µM (top of the series)) 9.92% | outcome [9] | Potency [10] > 20.6 µM

Cc1cnc(C(=O)NCCc2ccc(S(=O)(=O)NC(=O)NC3CCCCC3)cc2)cn1
inactive: outcome [1] | activity change, negative = inhibition ([8]; at 17.2 µM (top of the series)) -11% and -0.964% | activity change, negative = inhibition ([8]; at 38 µM (top of the series)) -4.17% | outcome [9] | outcome [12]

Nc1nnc(-c2cccc(Cl)c2Cl)c(N)n1
inactive: Potency [19] | activity change, negative = inhibition ([8]; at 17.2 µM (top of the series)) -16.5% | activity change, negative = inhibition ([8]; at 38 µM (top of the series)) 15.4% | outcome [9] | outcome [12]

CCCCc1oc2ccccc2c1C(=O)c1cc(I)c(OCCN(CC)CC)c(I)c1
inactive: outcome [1] | activity change, negative = inhibition ([8]; at 17.2 µM (top of the series)) 4.27% | outcome [9] | outcome [12]

CC[N+](CC)(CC)CCOc1cccc(OCC[N+](CC)(CC)CC)c1OCC[N+](CC)(CC)CC
inactive: Potency [19] | activity change, negative = inhibition ([8]; at 17.2 µM (top of the series)) -15.9% | activity change, negative = inhibition ([8]; at 38 µM (top of the series)) -22% | outcome [9] | Potency [10] > 46 µM and > 20.6 µM | Potency [11] > 46 µM and > 20.6 µM | outcome [12]

CCOC(=O)c1ncn2c1CN(C)C(=O)c1cc(F)ccc1-2
inactive: activity change, negative = inhibition ([8]; at 38 µM (top of the series)) -1.55%
active: Potency [19] 1.58 µM

CN(C)CCC=C1c2ccccc2C=Cc2ccccc21
active: activity change, negative = inhibition ([8]; at 7.69 µM (top of the series)) -78.7%
inactive and 12.6 µM (active): Potency [19]
inactive: Potency [20] > 11.4 µM | outcome [9] | Potency [10] > 46 µM and > 20.6 µM | Potency [11] > 46 µM and > 20.6 µM and > 9.22 µM | outcome [12]

N[C@@H](Cc1c[nH]c2ccc(O)cc12)C(=O)O
inactive: Potency [19] | Potency [2] > 92 µM | Potency [4] > 92 µM | Potency [5] > 92 µM | Potency [6] > 92 µM | activity change, negative = inhibition ([8]; at 38 µM (top of the series)) -5.52% | outcome [9] | Potency [10] > 46 µM | Potency [11] > 46 µM | outcome [12] | activity change, negative = cytotoxicity [13] -0.161% | Potency [14] | outcome [15] | Potency [16] | Potency [18]

CN(C)c1nc(N(C)C)nc(N(C)C)n1
inactive: outcome [1] | activity change, negative = inhibition ([8]; at 17.2 µM (top of the series)) 2.19% and 4.9% | activity change, negative = inhibition ([8]; at 38 µM (top of the series)) 6.06% | outcome [9] | Potency [10] > 46 µM and > 20.6 µM | Potency [11] > 46 µM and > 20.6 µM | outcome [12]

COc1cc2nc(N3CCN(C(=O)C4COc5ccccc5O4)CC3)nc(N)c2cc1OC (stereo not given)
inactive: outcome [1] | outcome [9]

CN1C(C(=O)Nc2ccccn2)=C(O)c2ccccc2S1(=O)=O
inactive and 20 µM (active): Potency [19]
inactive: outcome [1] | activity change, negative = inhibition ([8]; at 17.2 µM (top of the series)) 9.4% and 2.14% and -3.58% | activity change, negative = inhibition ([8]; at 38 µM (top of the series)) -8.1% | outcome [9] | Potency [10] > 46 µM and > 20.6 µM | Potency [11] > 46 µM and > 20.6 µM | outcome [12]

COc1ccc(CCN(C)CCCC(C#N)(c2ccc(OC)c(OC)c2)C(C)C)cc1OC (stereo not given)
inactive: outcome [1] | Potency [2] > 92 µM | Potency [4] > 92 µM | Potency [6] > 92 µM | Potency [7] > 92 µM | outcome [9] | outcome [12] | activity change, negative = cytotoxicity [13] -16.5% | outcome [15] | Potency [17] | Potency [18]

NCCCCCC(=O)O
inactive: Potency [19] | activity change, negative = inhibition ([8]; at 17.2 µM (top of the series)) -9.25% | activity change, negative = inhibition ([8]; at 38 µM (top of the series)) 21.3% | outcome [9] | Potency [10] > 46 µM and > 20.6 µM | Potency [11] > 46 µM and > 20.6 µM | outcome [12]

O=C1N(c2ccccc2)c2ccccc2C1(Cc1ccncc1)Cc1ccncc1
active: Potency [19] 15.8 µM
inactive: outcome [1] | activity change, negative = inhibition ([8]; at 38 µM (top of the series)) -6.55% | outcome [9] | Potency [10] > 46 µM | Potency [11] > 46 µM | outcome [12]
